Results filed as inconclusive are left out. Active and inactive are the calls of the source.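 The calls were made as follows, unless noted: active = compounds that lower viability of the colon cancer cells in the luminescence readout, with no numeric limit stated; inactive = the rest.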
Experiments:
[1] = stimulators of insulin release from INS-1E, primary screen, cell-based, 5 mM glucose, NPC library (AID 1117329;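 active = compound raises insulin release from rat beta cells at 5 mM glucose, no numeric limit stated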); details: rat INS-1E insulin secretion, at 10 µM, stronger effect = higher value
[2] = growth inhibition of GSK3B-pretreated HCT116 cells – cell-based, CellTiter-Glo, 0.2 to 20 µM (AID 1117336;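 active = compounds lowering colon cancer cell viability after pretreatment blocking the GSK3B kinase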); details: HCT116 viability after GSK3B inhibitor, at 20 µM, stronger effect = higher value
[3] = inhibition of endothelial tube formation, primary screen, imaging, VEGF stimulated, CD31 staining, tube area, NPC library (AID 1117340;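 active = compound that reduces growth-factor-driven endothelial tube area in a mixed cell culture, no cutoff stated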); details: VEGF-stimulated ADSC/ECFC co-culture, at 10 µM, stronger effect = higher value
[4] = glucagon-like peptide 1 release enhancers, primary assay, NCI-H716 cell line, NPC library (AID 1117341;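 active = compound raises GLP1 secretion from the human gut endocrine cells, with no numeric limit stated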); details: NCI-H716 cells, at 10 µM, stronger effect = higher value
[5] = HCT116 colon cancer cell growth inhibition, primary screen, CellTiter-Glo luminescence, NPC library (AID 1117342;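 active = compounds that lower survival of HCT116 colon cancer cells in the luminescence readout, no numeric limit stated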); details: at 20 µM (top of the series)
[6] = CellTiter-Glo luminescent readout of SW480 viability loss, NPC library primary (AID 1117343); details: CellTiter-Glo luminescence; at 20 µM (top of the series)
[7] = decreased DLD-1 cellular survival, CellTiter-Glo luminescent readout, NPC compound collection, primary HTS (AID 1117346;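 active = compounds that lower survival of DLD-1 colon cancer cells in the luminescence readout, no cutoff given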); details: DLD-1 viability, CellTiter-Glo luminescence; at 20 µM (top of the series)
[8] = biological target: 6-phosphogluconate dehydrogenase, decarboxylating (Homo sapiens) (UniProt P52209); assay: 6PGD enzyme inhibitors, primary screen, biochemical, human, recombinant enzyme, NADPH absorbance (AID 1159550;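 active = at least 20% inhibition of 6-phosphogluconate dehydrogenase activity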); details: recombinant 6PGD, NADPH absorbance 341 nm; at 10 µM; stronger effect = higher value
Sequence of 6-phosphogluconate dehydrogenase, decarboxylating (Homo sapiens) (P52209 whole entry, looked up): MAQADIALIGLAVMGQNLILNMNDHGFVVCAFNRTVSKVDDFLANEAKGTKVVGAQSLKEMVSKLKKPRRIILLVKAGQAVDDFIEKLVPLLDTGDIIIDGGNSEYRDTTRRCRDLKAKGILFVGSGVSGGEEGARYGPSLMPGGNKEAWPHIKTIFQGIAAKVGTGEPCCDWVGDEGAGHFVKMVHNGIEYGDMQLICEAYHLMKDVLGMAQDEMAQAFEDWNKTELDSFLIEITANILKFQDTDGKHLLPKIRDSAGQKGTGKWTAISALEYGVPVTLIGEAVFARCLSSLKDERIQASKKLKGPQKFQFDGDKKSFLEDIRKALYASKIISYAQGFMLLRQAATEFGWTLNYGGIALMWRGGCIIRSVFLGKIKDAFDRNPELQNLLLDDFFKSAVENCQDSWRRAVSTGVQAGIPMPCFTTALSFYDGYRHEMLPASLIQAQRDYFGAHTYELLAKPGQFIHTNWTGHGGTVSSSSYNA

[9] = differential killing of epithelial or mesenchymal cells, primary screen, imaging, PC-3E GFP, TEM4-18 mCherry, co-culture (AID 1345086;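 active = compounds killing one labelled cell type while sparing the other, by normalised counts and ratio limits, not self-fluorescent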;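 as to all read-outs here: cells exposed to compound for 72 h before imaging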;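 as to red/green cell ratio (normalised): normalised mesenchymal count divided by normalised epithelial count so high means epithelial killing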); details: imaging cell counts, at 1 µM; for red/green cell ratio (normalised): actives lie on both sides, counts scaled to control wells, 1 = unselective
[10] = tested on: Aerobactin synthetase IucA (Klebsiella pneumoniae); assay: IucA aerobactin synthetase inhibitors, biochemical, Tocris library, absorbance (AID 1345561; call rule not given here;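 also: 100% = enzyme without compound and 0% = no enzyme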); details: purified IucA enzyme assay, absorbance (OD) read-out; stronger effect = lower value;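 tested at 8 µM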
[11] = growth inhibition of DIPG glioma cells, dose response, cell-based, SU-DIPG-XVII, MIPE5.0, CellTiter-Glo, qHTS (AID 1347060; cut-off not given, nearly all actives have AC50 up to about 26 µM); details: SU-DIPG-XVII viability, CellTiter-Glo ATP luminescence
[12] = growth inhibition of DIPG glioma cells, dose response, cell-based, SU-DIPG-XIII, MIPE4.0, CellTiter-Glo, qHTS (AID 1347061; cut-off not given, nearly all actives have AC50 up to about 37 µM;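 also: cells exposed to compound for 48 hours before readout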); details: SU-DIPG-XIII viability, CellTiter-Glo ATP luminescence
[13] = growth inhibition of DIPG glioma cells, dose response, cell-based, SU-DIPG-IV, MIPE4.0, CellTiter-Glo, qHTS (AID 1347063; cut-off not given, nearly all actives have AC50 up to about 30 µM;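 also: compound exposure lasted 48 hours before the viability readout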); details: SU-DIPG-IV viability, CellTiter-Glo ATP luminescence
[14] = growth inhibition of DIPG glioma cells, dose response, cell-based, JHH-DIPG-1, MIPE4.0, CellTiter-Glo, qHTS (AID 1347062; cut-off not given, nearly all actives have AC50 up to about 27 µM); details: JHH-DIPG-1 viability, CellTiter-Glo ATP luminescence
[15] = growth inhibition of DIPG glioma cells, dose response, cell-based, SU-DIPG-XIII, MIPE5.0, CellTiter-Glo, qHTS (AID 1347064; cut-off not given, nearly all actives have AC50 up to about 23 µM); details: SU-DIPG-XIII viability, CellTiter-Glo ATP luminescence
[16] = measured here: epithelial PC-3E GFP cell survival
[17] = measured here: mesenchymal TEM4-18 mCherry cell survival

COc1ccc(CCN2CCC(Nc3nc4ccccc4n3Cc3ccc(F)cc3)CC2)cc1
inactive: insulin secretion stimulation [1] 5.85% | GLP1 secretion stimulation [4] 14% | inhibition [8] 14.2% | red/green cell ratio (normalised) [9] 1.02 | remaining activity [10] 97.7%
active: viability decrease [2] 108% | tube area decrease [3] 98.1% | inhibition of viability [5] 112% | viability decrease (inhibition) [6] 129% | viability decrease (inhibition) [7] 100%
1.11: normalised cell number [9, 17]
1.09: normalised cell number [9, 16]

C[C@](N)(Cc1ccc(O)c(O)c1)C(=O)O
1.03: normalised cell number [9, 17]
0.98: normalised cell number [9, 16]
inactive: insulin secretion stimulation [1] 1.8% | viability decrease [2] 17.5% | tube area decrease [3] 1.4% | GLP1 secretion stimulation [4] 0.4% | inhibition of viability [5] 5.03% | viability decrease (inhibition) [6] -10% | viability decrease (inhibition) [7] 0.1% | inhibition [8] -6.99% | red/green cell ratio (normalised) [9] 1.05 | remaining activity [10] 110% | outcome [11] | outcome [12] | outcome [13]

NC(=O)c1ccccc1O
0.98: normalised cell number [9, 16]
0.94: normalised cell number [9, 17]
inactive: insulin secretion stimulation [1] -0.8% | viability decrease [2] 5.6% | tube area decrease [3] -13.1% | GLP1 secretion stimulation [4] 0.3% | inhibition of viability [5] 10.6% | viability decrease (inhibition) [6] 27.7% | viability decrease (inhibition) [7] 0.25% | inhibition [8] -8.81% | red/green cell ratio (normalised) [9] 0.96

CN1CCN(C(c2ccccc2)c2ccccc2)CC1
1.54: normalised cell number [9, 17]
1.05: normalised cell number [9, 16]
inactive: insulin secretion stimulation [1] 5.5% | viability decrease [2] -48% | tube area decrease [3] 22.5% | GLP1 secretion stimulation [4] 2.2% | inhibition of viability [5] 7.1% | viability decrease (inhibition) [6] 4.5% | viability decrease (inhibition) [7] -11.9% | inhibition [8] -2.54% | red/green cell ratio (normalised) [9] 1.46

CN1CCC[C@@H]1CCO[C@](C)(c1ccccc1)c1ccc(Cl)cc1
active: tube area decrease [3] 55% | inhibition of viability [5] 78.8% | viability decrease (inhibition) [6] 113% | viability decrease (inhibition) [7] 86.8%
inactive: insulin secretion stimulation [1] 1.3% | viability decrease [2] 25.3% | GLP1 secretion stimulation [4] 10.3% | inhibition [8] 12.4% | red/green cell ratio (normalised) [9] 1.23 | remaining activity [10] 109% | outcome [12]
1.3: normalised cell number [9, 17]
1.06: normalised cell number [9, 16]

Fc1ccc(C(c2ccc(F)cc2)N2CCN(C/C=C/c3ccccc3)CC2)cc1
inactive: insulin secretion stimulation [1] 2.65% | tube area decrease [3] 21.4% | GLP1 secretion stimulation [4] 0.7% | inhibition [8] 16.5% | red/green cell ratio (normalised) [9] 1.11 | remaining activity [10] 105% | outcome [12]
0.95: normalised cell number [9, 17]
active: viability decrease [2] 108% | inhibition of viability [5] 107% | viability decrease (inhibition) [6] 125% | viability decrease (inhibition) [7] 99.7%
0.86: normalised cell number [9, 16]

Nc1c(Br)cc(Br)cc1CNC1CCC(O)CC1 (stereo not given)
inactive: insulin secretion stimulation [1] 4.7% | viability decrease [2] 33.6% | tube area decrease [3] 20.4% | GLP1 secretion stimulation [4] -1.7% | inhibition of viability [5] 34.3% | viability decrease (inhibition) [6] 11.2% | viability decrease (inhibition) [7] 14% | inhibition [8] -12.9% | red/green cell ratio (normalised) [9] 0.72 | remaining activity [10] 105%
1.16: normalised cell number [9, 16]
0.84: normalised cell number [9, 17]

OCc1ccccc1O
inactive: insulin secretion stimulation [1] -0.1% | viability decrease [2] -7.2% | tube area decrease [3] 19.2% | GLP1 secretion stimulation [4] -0.3% | inhibition of viability [5] -6.03% | viability decrease (inhibition) [6] -5.8% | viability decrease (inhibition) [7] -17.8% | inhibition [8] -10.9% | red/green cell ratio (normalised) [9] 1.09
0.88: normalised cell number [9, 16]
0.96: normalised cell number [9, 17]

CS(=O)(=O)Nc1ccc([N+](=O)[O-])cc1Oc1ccccc1
inactive: insulin secretion stimulation [1] 0.6% | viability decrease [2] 7.2% | tube area decrease [3] 11.6% | GLP1 secretion stimulation [4] 0.1% | inhibition of viability [5] 15% | viability decrease (inhibition) [6] 10.5% | viability decrease (inhibition) [7] 17.8% | inhibition [8] 11.1% | red/green cell ratio (normalised) [9] 0.96 | remaining activity [10] 111% | outcome [11] | outcome [12] | outcome [14] | outcome [15]
1.01: normalised cell number [9, 17]
1.05: normalised cell number [9, 16]

COc1ccc(CN(CCN(C)C)c2ncccn2)cc1
1.2: normalised cell number [9, 17]
inactive: insulin secretion stimulation [1] 1.5% | viability decrease [2] -26.6% | tube area decrease [3] 5% | GLP1 secretion stimulation [4] 4.9% | inhibition of viability [5] 14.6% | viability decrease (inhibition) [6] 4.3% | viability decrease (inhibition) [7] -22.1% | inhibition [8] 0.837% | red/green cell ratio (normalised) [9] 1.15
1.04: normalised cell number [9, 16]

Cc1cc(=O)[nH]c(=S)[nH]1
inactive: insulin secretion stimulation [1] -0.5% | viability decrease [2] 0.65% | tube area decrease [3] -25.4% | GLP1 secretion stimulation [4] 1.6% | inhibition of viability [5] -2.3% | viability decrease (inhibition) [6] 11.6% | viability decrease (inhibition) [7] 0.15% | inhibition [8] -2.01% | red/green cell ratio (normalised) [9] 0.93
0.92: normalised cell number [9, 17]
0.99: normalised cell number [9, 16]

O=C1CCc2cc(OCCCCc3nnnn3C3CCCCC3)ccc2N1
inactive: insulin secretion stimulation [1] -1.5% | viability decrease [2] -19.3% | tube area decrease [3] 0.2% | GLP1 secretion stimulation [4] -1.1% | inhibition of viability [5] -0.27% | viability decrease (inhibition) [6] 36.4% | viability decrease (inhibition) [7] -12.1% | inhibition [8] 1.01% | red/green cell ratio (normalised) [9] 1.09 | remaining activity [10] 118% | outcome [11] | outcome [12] | outcome [14] | outcome [13] | outcome [15]
0.86: normalised cell number [9, 16]
0.94: normalised cell number [9, 17]

CCN(CC)CCOCCOC(=O)C1(c2ccccc2)CCCC1
inactive: viability decrease [2] 19.3% | tube area decrease [3] -3.1% | GLP1 secretion stimulation [4] 5.7% | viability decrease (inhibition) [6] 20.6% | inhibition [8] 1.3% | red/green cell ratio (normalised) [9] 1.27 | remaining activity [10] 92.5%
active: insulin secretion stimulation [1] 60% | inhibition of viability [5] 56.4% | viability decrease (inhibition) [7] 62.5%
1.28: normalised cell number [9, 17]
1: normalised cell number [9, 16]

From PubChem BioAssay
